Screening data as filed in PubChem BioAssay.
This is a sample that favours compounds with a hit; in the whole collection about 1.7% have one here.
HEK293 tox – cytotoxicity counter-screen for GLP-1 receptor inverse agonists; 410,000 compounds, 0.13% hits; Potency, µM (top dose mostly 38.3 µM), for the others: top-dose activity change, negative = inhibition, actives largely listed as inhibitors; HEK293 cAMP-luciferase reporter cells, luminescence, 24 h; AID 624418;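 also: loss of luciferase light is scored as toxicity; % is scaled to controls: 0 for no effect and ±100 for the full control effect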
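MLSMR compounds, 24 hr on cells at 37 deg C/5% CO2; luminescence after luciferase reagent (12 min RT). Inhibition counted as the undesired cytotoxic outcome.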
GLP1R inv ag – inverse agonists of human GLP-1 receptor; HEK293 GLP-1R CRE-luciferase, luminescence, 24 h; GLP-1R form is constitutively active; Potency, µM (highest dose often 38.3 µM), for inactives: top-dose activity change, negative = inhibition, most hits filed as inhibitors; 410,000 compounds, 1.6% hits; AID 624417; also: % is scaled to controls: 0 for no effect and ±100 for the full control effect; nearly all actives have a fitted effect of over 55% in size
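HEK293 cells stably co-expressing a cAMP-responsive luciferase reporter and constitutively active GLP-1R were seeded, incubated 12 h, then exposed to compounds for 24 h at 37 C. Luminescence was read 12 min after detection reagent; inverse agonists lower signal.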
GLP-1R agonist – activates the human GLP-1 receptor; HEK293 GLP-1R CRE-luciferase, luminescence, 4-6 h; cells express a hypersensitive GLP-1R form; 380,000 compounds, 0.007% hits; Potency, µM (highest dose often 45.6 µM), for the others: at the top dose activation, actives largely listed as activators; also: % of control where 0% means no effect
PTHR1 agonist – agonists of human PTHR1 parathyroid hormone receptor. Potency, µM (top dose mostly 115 µM), for the others: top-dose activation, actives largely listed as activators. AID 743266. 410,000 compounds, 0.075% hits. Q03431. HEK293 GP2 PTHR1 cells, GloSensor cAMP luminescence, 1 h; also: nearly all actives have a fitted effect of over 55% in size
Target sequence (Q03431 whole entry, looked up): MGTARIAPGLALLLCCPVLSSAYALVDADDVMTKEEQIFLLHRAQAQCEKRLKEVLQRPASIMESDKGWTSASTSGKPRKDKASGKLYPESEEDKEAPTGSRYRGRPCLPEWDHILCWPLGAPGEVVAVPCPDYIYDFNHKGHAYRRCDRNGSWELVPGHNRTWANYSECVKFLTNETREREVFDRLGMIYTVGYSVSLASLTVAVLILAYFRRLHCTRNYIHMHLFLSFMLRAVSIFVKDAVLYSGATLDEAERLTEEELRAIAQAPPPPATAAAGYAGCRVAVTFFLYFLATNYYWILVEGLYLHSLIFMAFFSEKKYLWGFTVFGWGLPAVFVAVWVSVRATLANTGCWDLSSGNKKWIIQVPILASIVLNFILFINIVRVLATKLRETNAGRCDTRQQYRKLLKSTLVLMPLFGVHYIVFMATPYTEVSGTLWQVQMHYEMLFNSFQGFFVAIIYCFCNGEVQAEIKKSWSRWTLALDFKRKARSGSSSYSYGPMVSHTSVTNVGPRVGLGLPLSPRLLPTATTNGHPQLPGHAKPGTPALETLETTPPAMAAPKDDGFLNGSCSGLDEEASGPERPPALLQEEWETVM
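HEK-293-derived GP2 cells expressing PTHR1 and a GloSensor cAMP reporter, 3,000/well, plated overnight, given luciferin plus IBMX (each 0.5 mM as added) for 1 h at 37 °C, then compound for 1 h at 37 °C. Luminescence was read after 15 min at room temperature.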
* = called active by the depositor; i = inactive; ? = inconclusive; / = not tested or not shown; [ ] = remark or other dose. Calls follow the shape of the dose curve; as a rule, active = well fitted curve in the direction sought with a large enough effect; inconclusive = small, poorly fitted or top-dose-only effect, or another doubt; inactive = no such curve, though single readings can be large; an effect the other way counts as inactive or inconclusive. Potency is read from the fitted curve at half-maximal effect.

SMILES	HEK293 tox	GLP1R inv ag	GLP-1R agonist	PTHR1 agonist
CC1CCN(C(=O)Cn2cc(SCC(=O)NCc3ccccc3Cl)c3ccccc32)CC1	-23.9%	10µM*	/	-84.1%
O=C(Cc1coc2ccc3ccccc3c12)NCc1ccccc1	4.3%	?	7.8%	-25.1%
CNc1ncnc2sc(-c3ccccc3)cc12	7.8%[0.307 µM]	-12.3%[0.307 µM]	?	-23.8%
CC(=O)NCCC(=O)N1CCc2c([nH]c3ccccc23)C1c1cccc(Cl)c1 (configuration not stated)	-16.2%	5.01µM*	12.0%	i
CCCCCCCCCOC(=O)C(CC(=O)O)N1CCOCC1 (configuration not stated)	-11.6%	-15.7%	1.5%	-4.7%[57.5 µM]
COC(=O)c1cccc(NC2=NS(=O)(=O)c3ccccc32)c1	-0.2%	14.0%	/	-6.4%
Cc1ccccc1S(=O)(=O)N1[C@@H](c2ccccc2)C(C(=O)O)=CC[C@H]1c1ccc(Cl)cc1	-13.3%	7.08µM*	-4.3%	-6.7%
CN(C)C(=O)COC(=O)c1cccc(CN2C(=O)c3ccccc3C2=O)c1	-1.1%	21.0%	9.9%	i
COc1ccnc(Oc2ccc(F)cc2)c1C(=O)N/C=N/OCc1c(Cl)cccc1Cl	4.2%	10µM*	6.5%	i
Cc1ccc(OCCCCCN2CCOCC2)cc1	7.1%	6.2%	1.0%	i
C/C(=N\NC(=O)CN1CCCCC1)c1ccccc1O	-7.0%	?	19.2%	-0.4%
Cc1ccccc1OCCCCCCN1CCNCC1	2.0%	2.24µM*	7.2%	-12.1%
Cc1cc(Cl)ccc1OC(C)C(=O)N1CCCN(C(=O)C(C)Oc2ccc(Cl)cc2C)CC1 (configuration not stated)	?	5.01µM*	-24.8%	-13.4%
Cc1ccc(CNC(=O)CCCn2c(=O)[nH]c3ccc(Br)cc3c2=O)cc1	2.7%	7.4%	0.1%	?
CCOC(=O)c1cnc2ccc(OCC)cc2c1N1CCN(c2ccccc2)CC1	-23.5%	8.91µM*	0.4%	-0.6%[57.5 µM]
Fc1ccc2[nH]c3c(c2c1)CN(C(=S)NCc1ccccc1)CC3	-10.9%	5.01µM*	-2.5%	-11.6%
Cc1ccc(S(=O)(=O)N2CCOCC2)cc1NC(=O)CN1CCN(C)CC1	-0.2%	36.1%	0.4%	-12.2%
O=C(NC(=S)Nc1ccccn1)c1ccc(-c2ccccc2)cc1	?	?	2.0%	-23.6%
CCC(C)n1c(SCc2ccccc2)nc2ccsc2c1=O (configuration not stated)	10.8%	7.94µM*	0.7%	i
COc1cccc(C(=O)Nc2ccc(S(=O)(=O)N(Cc3ccccc3)c3ccccc3)cc2)c1	-1.5%	?	/	-14.3%
CCCCNC(=S)Nc1ccc2nc(N3CCN(CC)CC3)cc(C)c2c1	?	?	28.5%	i
CCOC(=O)c1ccc(NC(=S)Nc2ccccn2)cc1	5.62µM*	?	0.6%	1.8%[57.5 µM]
O=C(OCc1ccccc1)N1CCc2ccccc21	21.3%	?	2.3%	-31.2%
Cc1ccc(-c2cc(=O)c3cc(C)ccc3[nH]2)cc1	-38.1%	3.16µM*	-9.8%	-80.0%
CSCCC(NC(=O)c1ccccc1)C(=O)N1CCN(C(=O)c2ccccc2)CC1 (configuration not stated)	0.1%	10.6%	-2.2%	i
SMILES	HEK293 tox	GLP1R inv ag	GLP-1R agonist	PTHR1 agonist
CN(c1ccccc1)c1ccc(/C=C(/CCC(=O)O)c2nc3ccccc3s2)cc1[N+](=O)[O-]	-27.1%	11.2µM*	5.0%	-18.7%
C(=C/c1ccnc2nc(SC/C=C/c3ccccc3)nn12)/c1ccccc1	0.4%	-3.2%	13.1%	-0.9%[57.5 µM]
CCOc1cc(CNc2ccc(N3CCOCC3)cc2)cc(Br)c1OCC	3.3%	?	12.4%	-21.7%
COCCN1CCN(c2cc(-c3ccccc3)nc3cc(-c4cccc(F)c4)nn23)CC1	65.7%	7.94µM*	-17.7%	-9.2%
COc1ccccc1/C=C/C(=O)Oc1cccc2cccnc12	?	4.47µM*	6.8%	-37.1%
COc1cccc(CN(Cc2ccco2)C(c2ccc(F)cc2)c2nnnn2C(C)(C)C)c1 (configuration not stated)	3.1%	10µM*	-27.7%	-12.9%[57.5 µM]
Cc1ccc(N2C(=O)C(CN(C)C)C2c2ccccc2)cc1 (configuration not stated)	-6.3%	11.2µM*	15.8%	-4.0%[57.5 µM]
